Data on 40 compounds can be found in PubChem BioAssay (NCATS).

Results filed as inconclusive are left out. Values without a mark were called inactive. Activity calls are given as the source filed them. Calls come from the whole dose curve; as a rule, active = well fitted cell-killing curve with a large enough effect; inconclusive = small, poorly fitted or top-dose-only effect; inactive = no such curve, though single readings can be large or run the other way.
Potency is the fitted concentration of half-maximal effect.

A short description of this experiment: qHTS of pediatric cancer cell lines to identify multiple opportunities for drug repurposing: Primary screen for NB-EBc1 cells (AID 1347095). The following applies: NB-EBc1 neuroblastoma viability, CellTiter-Glo luminescence, 48 h; series mostly up to 46 µM; activity change, negative = cytotoxic: at the top concentration. The source says: Drug repurposing or repositioning has been offered as a strategy for drug development in oncology programs. This approach has special potential for childhood cancers and other rare or orphan diseases, where the expected return on new drug development has been a disincentive to pharmaceuticals. […] In this project we exploit the poly-pharmacology of drugs to discover new indications via phenotypic screening of a panel of 19 well-characterized cell lines derived from solid tumors seen in children and adolescents. The goal is to identify approved drugs with previously unrecognized anticancer properties that has the potential to reveal new mechanisms and biological processes involved in carcinogenesis or drug resistance. We employed a titration-based paradigm (quantitative high-throughput screening or qHTS), where all compounds were tested at multiple concentrations for their effect on cell viability. Concentration-response curves (CRCs) were derived directly from the primary screen, and both potency and efficacy values were used to identify compounds with robust bioactivity profiles. We screened the NIH Chemical Genomics Center (NCGC) Pharmaceutical Collection (NPC) and Mechanism Interrogation Plate (MIPE) small molecule collections of approved and investigational compounds against these cell lines; and measured metabolically active cells after 48 hours of compound treatment as a proxy for cell viability. […] Assay Submitter: Nathalia J. Martinez, National Center for Advancing Translational Sciences, National Institutes of Health, Rockville, MD, USA; email: natalia.martinez@nih.gov Shen, M et al. Quantitative high-throughput phenotypic screening of pediatric cancer cell lines identifies multiple opportunities for drug repurposing. Oncotarget 2017 Dec 19;9(4):4758-4772. PMID 29435139.
The cells were obtained from University of North Carolina (UNC), Pediatric Preclinical Testing Program (PPT), and Coriell Institute (CI). qHTS cell viability assay: Cells were assayed in growth media at a density of 500-1,000 cells/well. Five microliters of cells were dispensed into 1,536-well, white, solid-bottom, TC-treated plates (Greiner Bio One) using a multidrop dispenser and incubated at 37 degrees C, 5% CO2, under a humidified atmosphere for 5 hours. Twenty-three nanoliters of compounds and controls (neutral control DMSO or positive control bortezomib at final concentration of 2.3 µM) were subsequently transferred by Kalypsys pintool. For primary screens, the MIPE collection was tested at 11-point dilutions (final concentrations range from 0.78 nM to 46 µM) and the NPC collection at 8-point dilutions (final concentrations range from 0.59 nM to 46 µM). Compounds tested in follow-up screens were assayed at 11-point dilutions. Cells were incubated for 48 hours, followed by addition of 3 µL of CellTiter-Glo (Promega). After a 15 min incubation at room temperature, samples were analyzed for luminescence intensity using a ViewLux High-throughput CCD imager equipped with clear filters.
In the case of `CC1(C)O[C@@H]2C[C@H]3[C@@H]4C[C@H](F)C5=CC(=O)C=C[C@]5(C)[C@H]4[C@@H](O)C[C@]3(C)[C@]2(C(=O)CO)O1`, the “activity change, negative = cytotoxic” value is -3.6%.
For `CC(=O)Nc1c(I)cc(I)c(C(=O)O)c1I`, the “activity change, negative = cytotoxic” value is 19.1%.
With `CCCC(=O)Nc1ccc(OCC(O)CNC(C)C)c(C(C)=O)c1` (stereo not given), the “activity change, negative = cytotoxic” value was 0.452%.
With `CN(C)C(=S)SC(=S)N(C)C`, the Potency is 10600 nM (active).
On to `OC[C@@H](O)[C@@H](O[C@@H]1O[C@H](CO)[C@H](O)[C@H](O)[C@H]1O)[C@H](O)[C@@H](O)CO`, for which the “activity change, negative = cytotoxic” value is 4.88%.
On the same count and under the same terms, for `CCCCCCCCCCCCCCCCCC(=O)OCC(O)CO` (stereo not given) the value was 14%; for `O=C(O)CNC(=O)c1ccccc1`, 18.8%.
For `CC(=O)OCC(=O)[C@@]1(OC(C)=O)[C@@H](C)C[C@H]2[C@@H]3C[C@H](F)C4=CC(=O)C=C[C@]4(C)[C@@]3(F)[C@@H](O)C[C@@]21C`, the “activity change, negative = cytotoxic” value is 16.5%.
Regarding `Cc1ncc(CSSCc2cnc(C)c(O)c2CO)c(CO)c1O`, the “activity change, negative = cytotoxic” value was 9.55%.
On to `CO/N=C1\CN(c2nc3c(cc2F)c(=O)c(C(=O)O)cn3C2CC2)CC1CN` (stereo not given), for which the “activity change, negative = cytotoxic” value is 49.1%.
In the case of `Cc1c(C(N)=O)cc([N+](=O)[O-])cc1[N+](=O)[O-]`, the “activity change, negative = cytotoxic” value is -5.98%.
Take `CC(C)n1nc(-c2cc3cc(O)ccc3[nH]2)c2c(N)ncnc21`: the Potency is 944 nM (active).
With `CCCCCCCCCCCCCCNCCO`, the “activity change, negative = cytotoxic” value is 4.74%.
On to `CCOC(=O)OC(C)OC1=C(C(=O)Nc2ccccn2)N(C)S(=O)(=O)c2ccccc21` (stereo not given), for which the “activity change, negative = cytotoxic” value was 7.16%.
For the compound `CC(=O)[C@H]1CC[C@H]2[C@@H]3C[C@H](C)C4=CC(=O)CC[C@]4(C)[C@H]3[C@@H](O)C[C@]12C`, the “activity change, negative = cytotoxic” value is 14.6%.
As to `CCN(CC)CCNC(=O)COc1ccc(Cl)cc1`, the “activity change, negative = cytotoxic” value was 8.55%.
For the compound `COCc1c(C(C)C)nc(C(C)C)c(/C=C/[C@@H](O)C[C@@H](O)CC(=O)O)c1-c1ccc(F)cc1`, the Potency is 1680 nM (active).
`NC[C@H]1O[C@H](O[C@H]2[C@H](O[C@@H]3O[C@H](CO)[C@@H](O)[C@H]3O)C(O)[C@H](N)C[C@@H]2N)[C@H](N)[C@@H](O)[C@@H]1O` (stereo not given in full): the activity change, negative = cytotoxic is 28.9% [at 9.22 µM].
Turning to `NC(=O)c1cc[n+](CC2=C(C(=O)[O-])N3C(=O)[C@@H](NC(=O)Cc4cccs4)[C@H]3SC2)cc1`, the “activity change, negative = cytotoxic” value was -0.403%.
Take `OC(CCN1CCCCC1)(c1ccccc1)c1ccccc1`: the “activity change, negative = cytotoxic” value is -0.962%.
Same read-out and setting: the figure for `NCCCC[C@H](N[C@@H](CCc1ccccc1)C(=O)O)C(=O)N1CCC[C@H]1C(=O)O` is 13.4%.
On the same count and under the same terms, the figure for `CCN(CCCc1ccccc1)CCCc1ccccc1` is -1.14%.
With `C[C@@H]1CN(CCCn2c3ccccc3c3ccccc32)C[C@H](C)N1`, the “activity change, negative = cytotoxic” value was -16.4%.
For `CN(C)CC/C=C1/c2ccccc2COc2ccc(CC(=O)O)cc21`, the “activity change, negative = cytotoxic” value is 8.85%.
On to `C[C@@H](CN(C)C)CN1c2ccccc2Sc2ccccc21`, for which the “activity change, negative = cytotoxic” value is -16.9%.
On to `CC(Cc1ccccc1)(NC(=O)CN)c1ccccc1` (stereo not given), for which the “activity change, negative = cytotoxic” value was 2.89%.
With `Cc1cc2c(cc1CC(=O)c1sccc1S(=O)(=O)Nc1onc(C)c1Cl)OCO2`, the “activity change, negative = cytotoxic” value was 21.5%.
As for `Nc1ccc(C(=O)Nc2ccccc2N)cc1`, the Potency was 3760 nM (active).
For `CC[N+](CC)(CCNC(=O)C(=O)NCC[N+](CC)(CC)Cc1ccccc1Cl)Cc1ccccc1Cl`, the “activity change, negative = cytotoxic” value is 4.17%.
Consider `NCCc1ccn[nH]1`, for which the “activity change, negative = cytotoxic” value is 7.42%.
In the case of `CN1CCN(CCCN2c3ccccc3Sc3ccc(S(=O)(=O)N(C)C)cc32)CC1`, the “activity change, negative = cytotoxic” value is -0.28%.
For the compound `CCN1CCCC1=O`, the “activity change, negative = cytotoxic” value was 19.6%.
Consider `CCOC(=O)[C@H](CCc1ccccc1)N[C@@H](C)C(=O)N1Cc2ccccc2C[C@H]1C(=O)O`, for which the “activity change, negative = cytotoxic” value was 11%.
Still for that read-out and setting: the figure for `CN1[C@@H]2CC[C@H]1CC(OC(=O)c1c[nH]c3ccccc13)C2` (stereo not given in full) is -6.16%.
With `O=C1OC(c2ccc(O)cc2)(c2ccc(O)cc2)c2ccccc21`, the “activity change, negative = cytotoxic” value is -4.26%.
Take `O=C(CCCN1CCC(O)(c2ccc(Br)cc2)CC1)c1ccc(F)cc1`: the “activity change, negative = cytotoxic” value is 3.68%.
Consider `O=c1ccc2ccccc2o1`, for which the “activity change, negative = cytotoxic” value was 17.7%.
With `C[C@@H]1C[C@H]2[C@@H]3C[C@H](F)C4=CC(=O)C(Cl)=C[C@]4(C)[C@@]3(F)[C@@H](O)C[C@]2(C)[C@@]1(O)C(=O)CO`, the “activity change, negative = cytotoxic” value is 12.3%.
The same measure, in the same setting: the figure for `CN=C(NC#N)NCCSCc1csc(N=C(N)N)n1` is 9.58%; for `OCc1ccccc1O` it is 23.8%.
